{"source": "PubChem BioAssay (NCATS)", "note": "Records with an inconclusive call do not appear. Values without a mark were called inactive. Calls follow the shape of the dose curve; as a rule, active = well fitted cell-killing curve with a large enough effect; inconclusive = small, poorly fitted or top-dose-only effect; inactive = flat fitted curve, though single readings scatter.", "data": [{"test": "qHTS of pediatric cancer cell lines to identify multiple opportunities for drug repurposing: Primary screen for U-2 OS cells (AID 1347096);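 also: plate controls were DMSO wells for no effect and bortezomib positive control wells for full effect; nearly all actives have a fitted effect of over 50% in size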", "settings": "U-2 OS viability, CellTiter-Glo luminescence, 48 h; series mostly up to 46 µM; activity change, negative = cytotoxic: at the top concentration", "summary_of_the_method": "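Viability after 48 h compound treatment at 37C, 500-1,000 cells/well, read as ATP luminescence with CellTiter-Glo. Primary screens used 11-point (MIPE, 0.78 nM-46 µM) or 8-point (NPC, 0.59 nM-46 µM) final concentrations; follow-up screens used 11-point dilutions.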", "values": [{"compound": "NS(=O)(=O)Cc1noc2ccccc12", "activity change, negative = cytotoxic": "13%"}, {"compound": "OC[C@H]1O[C@@H](Oc2ccc(O)cc2)[C@H](O)[C@@H](O)[C@@H]1O", "activity change, negative = cytotoxic": "4.92%"}, {"compound": "CCC1NC(=O)c2cc(S(N)(=O)=O)c(Cl)cc2N1", "note": "(centres undefined)", "activity change, negative = cytotoxic": "7.49%"}, {"compound": "CC(=O)NO", "activity change, negative = cytotoxic": "11.6%"}, {"compound": "O=C(Nc1ccc([N+](=O)[O-])cc1)Nc1ccc([N+](=O)[O-])cc1", "activity change, negative = cytotoxic": "4.07%"}, {"compound": "C#C[C@]1(O)CC[C@H]2[C@@H]3CCC4=CC(=O)CC[C@@H]4[C@H]3CC[C@@]21CC", "activity change, negative = cytotoxic": "-7.42%"}, {"compound": "COc1cc(C(=O)NCc2ccc(OCCN(C)C)cc2)cc(OC)c1OC", "activity change, negative = cytotoxic": "-14.8%"}, {"compound": "CCCCCCCCCCCCSCCOCCO", "activity change, negative = cytotoxic": "5.7%"}, {"compound": "NS(=O)(=O)c1ccc(Cl)c(S(N)(=O)=O)c1", "activity change, negative = cytotoxic": "-5.9%"}, {"compound": "CCCN(CCC)S(=O)(=O)c1ccc(C(=O)O)cc1", "activity change, negative = cytotoxic": "1.74%"}, {"compound": "CC1CCc2c(N3CCC(O)CC3)c(F)cc3c(=O)c(C(=O)O)cn1c23", "note": "(centres undefined)", "activity change, negative = cytotoxic": "-4.4%"}, {"compound": "CC(=O)NCCCCCC(=O)O", "activity change, negative = cytotoxic": "-2.21%"}, {"compound": "COc1ccc2c(c1)c1c3n2CCN(C)C3=NCC1", "activity change, negative = cytotoxic": "10.1%"}, {"compound": "CCN(CC)CCOc1ccccc1C(=O)CCc1ccccc1", "activity change, negative = cytotoxic": "-5.04%"}, {"compound": "CCN[C@@H]1C[C@H](N)[C@@H](OC2OC(CN)=CCC2N)[C@H](O)[C@H]1O[C@H]1OC[C@](C)(O)[C@H](NC)[C@H]1O", "note": "(some centres undefined)", "activity change, negative = cytotoxic": "2.58% [at 0.597 µM]"}, {"compound": "CC1(COc2ccc(CC3SC(=O)NC3=O)cc2)CCCCC1", "note": "(centres undefined)", "activity change, negative = cytotoxic": "5.78%"}, {"compound": "COc1cc(NS(=O)(=O)c2ccc(N)cc2)ncn1", "activity change, negative = cytotoxic": "-2.29%"}, {"compound": "Cc1ccc(S(=O)(=O)NC(=O)NC2CCCC2)cc1", "activity change, negative = cytotoxic": "3.96%"}, {"compound": "O=[N+]([O-])c1cccc(S(=O)(=O)NCCNS(=O)(=O)c2cccc([N+](=O)[O-])c2)c1", "activity change, negative = cytotoxic": "-5.12%"}]}]}
